Drawing on PubChem BioAssay AID489018 (Southern Research Specialized Biocontainment Screening …, 2010), this text covers outcome for 117 compounds.

The structures appear in SMILES notation. Screen size: about 2,300 compounds; about 350 (15%) were called active. The rule behind the calls is not given here. Only a sample is shown. Where a call stands in place of a potency, no number is given. Potency and affinity values are given separately.

This assay can be described thus: HepG2 cell cytotoxicity, dose response, cytotoxicity control for non-replicating M. tuberculosis project (AID 489018).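 Note: HepG2 human liver cells.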 To be noted: series mostly up to 20 µM.
With `O=C(N/N=C/c1cc([N+](=O)[O-])ccc1O)C12CC3CC(CC(C3)C1)C2`, the compound was classed as inactive.

With `CCN1CCN(c2ccc(S(=O)(=O)N3CCCCC3)cc2NC(=O)c2ccc([N+](=O)[O-])o2)CC1`, the compound was classed as inactive.

Take `O=C(OCc1cccc(F)c1)c1ccc2c(=O)n3c(nc2c1)CCC3`: the outcome was inactive.

Consider `CN(C)CC/C=C1/c2ccc(F)cc2Sc2ccc(Cl)cc21`, for which the result was inactive.

Turning to `O=[N+]([O-])c1cc(-c2nc(-c3ccncc3)no2)cc([N+](=O)[O-])c1`, the compound was classed as inactive.

Take `O=c1c2cc(Cl)ccc2oc2nc3n(c(=O)c12)CCCS3`: the compound was called inactive.

For `CC(=O)CC1(OC(C)=O)C(=O)N(C)c2ccccc21` (configuration not stated), the compound was called inactive.

With `Oc1ccc(F)c2cccnc12`, the compound was classed as inactive.

As to `O=C(CCN1CCOCC1)c1ccc(Cl)cc1`, the compound was called inactive.

With `COc1cc(NC(=O)N2CCOCC2)cc(OC)c1`, the compound was called inactive.

For `COc1ccc(/C=N/NC(=O)c2ccncc2)cc1CN1CCOCC1`, the compound was classed as inactive.

In the case of `COc1cc(OC)cc(OC(=O)c2ccc3c(=O)n4c(nc3c2)CCC4)c1`, the result was inactive.

Take `O=C(Oc1cccc2cccnc12)c1cccc(-n2cnnn2)c1`: the compound was called inactive.

On to `O=C(Oc1cccc2cccnc12)c1cccc([N+](=O)[O-])c1`, for which the compound was classed as inactive.

Consider `O=C(Oc1cccc2cccnc12)c1ccc2c(c1)OCCO2`, for which the call was inactive.

Turning to `CCc1ccc(N2NC(=O)/C(=C/C=C/c3ccco3)C2=O)cc1`, the outcome was inactive.

With `Cc1ccccc1OCCCCc1c(C)n[nH]c1C`, the result was inactive.

For `COc1ccc(C(=O)COC(=O)c2ccc(Cl)nc2)c(OC)c1`, the result was inactive.

In the case of `COc1ccc(N2C(=O)NC(=O)/C(=C/c3ccc([N+](=O)[O-])s3)C2=O)cc1`, the compound was classed as inactive.

Turning to `CCc1ccc(Cc2cnc(NC(=O)C3=NCCN3)s2)cc1`, the outcome was inactive.

In the case of `CCCCNC(=O)Cc1ccc(C)cc1`, the outcome was inactive.

`COc1cccc2[nH]c3c(Cl)ncnc3c12`: the outcome was inactive.

Take `Cc1ccc(C(=O)Oc2cccc(-n3cnnn3)c2)cc1`: the call was inactive.

Turning to `O=C(COc1c(Br)cc(Br)c2cccnc12)N1CCCCC1`, the outcome was inactive.

For `CCOC(=O)C1(CCc2ccccc2)CCN(Cc2ccccn2)CC1`, the compound was classed as inactive.

For the compound `O=C(OCC(=O)N1CCN(c2ccccc2)CC1)c1cnc(Cl)c(Cl)c1`, the outcome was inactive.

With `Cc1[nH]n2c(=O)c3c(nc2c1-c1ccccc1)CCCC3`, the compound was called inactive.

For the compound `O=C(Nc1nc2ccccc2[nH]1)c1cccc([N+](=O)[O-])c1`, the compound was classed as inactive.

Take `Cc1cc(C)n2[nH]c(=O)c(N=Nc3cccc(C(F)(F)F)c3)c2n1`: the outcome was inactive.

With `CCOC(=O)c1ccc(-c2ccc(C(=O)Nc3cccnc3)o2)cc1`, the result was inactive.

With `Cc1cccc(C)c1NC(=O)COC(=O)CCc1c[nH]c2ccccc12`, the outcome was inactive.

Consider `O=C(COc1ccc(-c2ccccc2)cc1)Nc1cccnc1`, for which the outcome was inactive.

Regarding `O=C(COc1ccc(Nc2ccccc2)cc1)OCC(=O)N1CCCCC1`, the outcome was inactive.

On to `CCn1nnc(NC(=O)c2sc3ccccc3c2Cl)n1`, for which the compound was classed as inactive.

As for `O=C(Nc1nccs1)c1sc2ccccc2c1Cl`, the result was inactive.

For `CCCc1ccc(OCc2ccc(C(=O)N/N=C/c3cccnc3)o2)cc1`, the result was inactive.

On to `O=C(Nc1ccc(Cl)c(Cl)c1)O/N=C/c1ccncc1`, for which the compound was classed as inactive.

`O=C(COc1ccccc1)NNc1nc2ccccc2s1`: the outcome was inactive.

Regarding `CC(C)(C)/C(O)=C/c1nc2ccccc2oc1=O`, the result was inactive.

Turning to `O=C(N/N=C/c1cc([N+](=O)[O-])ccc1O)C1CCCCC1`, the call was inactive.

For the compound `Cc1ccc(-c2ccc(/C=N/NC(=O)CN3CCCC3)o2)cc1Cl`, the outcome was inactive.

Regarding `Nc1ccc2nc3c(c(Cl)c2c1)CCCC3`, the call was inactive.

For the compound `CCOC(=O)c1cnc(Nc2nc3ccccc3o2)nc1CSC(=S)N1CCCCC1`, the call was inactive.

Regarding `Oc1ccccc1/C=N/Nc1nc2ccccc2o1`, the outcome was inactive.

With `O=C(OCCCOC(=O)c1ccc([N+](=O)[O-])o1)c1ccc([N+](=O)[O-])o1`, the compound was called inactive.

Consider `CN1C(=O)/C(=C/c2cccc(Cl)c2)Sc2ccc(C(=O)N3CCCC3)cc21`, for which the result was inactive.

`Cc1ccc2oc(=O)c3cc(C(=O)NCCCN4CCCCCC4)sc3c2c1`: the compound was called inactive.

On to `COc1cccc(/C=C2\SC(=S)N(CCC(=O)N3CCCCC3)C2=O)c1`, for which the call was inactive.

As for `O=C1Nc2cc(C(=O)NCCCN3CCOCC3)ccc2S/C1=C/c1cccc(Cl)c1`, the outcome was inactive.

Take `Cc1ccc(/C=N/NC(=O)C2COc3ccccc3O2)s1` (configuration not stated): the compound was classed as inactive.

As to `Cc1ccnc(NC(=O)c2cc3ccccc3o2)c1`, the compound was classed as inactive.

On to `CC(C)(C)C(=O)/C=C/Nc1ccccc1O`, for which the outcome was inactive.

Consider `O=C(OCC(=O)N1CCN(c2ccccc2)CC1)c1ccc(Cl)cc1[N+](=O)[O-]`, for which the call was inactive.

`COc1cc(NCCC(=O)c2cccs2)c(OC)cc1Cl`: the call was inactive.

Consider `COC(=O)C1=C(N)OC2=C(C(=O)CC(C)(C)C2)C1c1cccnc1` (configuration not stated), for which the compound was called inactive.

`CCOC(=O)CNC(=O)CNC(=O)c1nn(-c2ccc(OC)c(Cl)c2)c(=O)c2ccccc12`: the result was inactive.

Take `Cc1cc(Cl)cc(C)c1OCCCCn1ccnc1`: the result was inactive.

As to `C=CCn1c(=O)c(C(=O)Nc2cccnc2)c(O)c2ccccc21`, the call was inactive.

With `CCCCn1c(=O)c(C(=O)Nc2nnc(C(C)C)s2)c(O)c2ccccc21`, the call was inactive.

As for `CCCCCCn1c(=O)c(C(=O)Nc2nnc(C)s2)c(O)c2ccccc21`, the outcome was inactive.

In the case of `CCCCn1c(=O)c(C(=O)Nc2ncccc2C)c(O)c2ccccc21`, the result was inactive.

In the case of `Cc1cccnc1NC(=O)c1c(O)c2ccccc2n(C)c1=O`, the result was inactive.

Regarding `CCn1c(=O)c(C(=O)Nc2ncccc2C)c(O)c2ccccc21`, the outcome was inactive.

In the case of `Cc1cccc(NCc2ccc([N+](=O)[O-])s2)c1`, the call was inactive.

For the compound `c1coc(CNc2nc(N3CCCCC3)nc3ccccc23)c1`, the compound was classed as inactive.

Consider `Cc1ccc(NC(=O)COC(=O)C2=COCCO2)c([N+](=O)[O-])c1`, for which the compound was called inactive.

On to `Cn1c(NC(=O)c2ccccc2)nc2ccccc21`, for which the call was inactive.

As for `COc1ccc2c(c1)sc(=N)n2C`, the compound was classed as inactive.

Regarding `Cc1ccc2c(c1)c(C1=c3ccccc3=NC1=O)c(O)n2C`, the compound was classed as inactive.

With `COc1ccc(COc2cccc(C=O)c2)cc1`, the outcome was inactive.

As to `COc1ccc(C(=O)OCn2nnc3ccccc3c2=O)cc1[N+](=O)[O-]`, the call was inactive.

`COc1ccc(C(=O)C2CCCN(C(=O)c3ccc(CSC)o3)C2)cc1F` (configuration not stated): the compound was classed as inactive.

As for `O=C(N/N=C/c1ccc[nH]1)c1ccncc1`, the outcome was inactive.

For `CCOC(=O)CC(=O)Nc1ccc(C(=O)OCC)cc1`, the call was inactive.

For the compound `C/C(=N\Nc1nc2ccccc2[nH]1)c1cc2ccccc2o1`, the call was inactive.

Consider `O=C(NNc1nc2ccccc2s1)Nc1ccc(F)cc1`, for which the compound was called inactive.

With `COc1cc(Cl)cc(/C=N/NC(N)=O)c1O`, the compound was called inactive.

For the compound `O=C(N/N=C/C=C/c1ccccc1[N+](=O)[O-])c1ccncc1`, the outcome was inactive.

Regarding `O=C(N/N=C/c1cccc([N+](=O)[O-])c1O)c1cccs1`, the outcome was inactive.

Turning to `NC(N)=N/N=C/c1cccc([N+](=O)[O-])c1O`, the call was inactive.

As for `Cc1cc(N/N=C/c2ccccc2[N+](=O)[O-])nc(-n2nc(C)cc2C)n1`, the call was inactive.

As to `CCc1nnc(NC(=O)c2cc3ccccc3oc2=O)s1`, the call was inactive.

With `Cn1c(=O)[nH]c(=O)c2c1nc([N+](=O)[O-])n2Cc1ccccc1`, the call was inactive.

For `C=CCc1cc(Cl)ccc1OCCCn1ccnc1`, the compound was called inactive.

For `COc1ccc(C2(O)CCN(CC(=O)Nc3nc(-c4ccccc4)cs3)CC2)cc1`, the result was inactive.

For the compound `Cc1onc(-c2ccccc2Cl)c1C(=O)O/N=C(\N)c1ccc([N+](=O)[O-])o1`, the outcome was inactive.

`CCC(CC)COC(=O)C(C#N)c1nc2ccccc2nc1N1CCN(CC)CC1` (configuration not stated): the outcome was inactive.

In the case of `NCCOc1ccc(C23CC4CC(CC(C4)C2)C3)cc1`, the compound was called inactive.

As for `O=c1[nH]c2ccccc2c2oc(CCl)nc12`, the result was inactive.

With `N=C1/C(=C/c2ccc(OC(=O)c3ccco3)cc2)C(=O)N=C2SC=CN12`, the outcome was inactive.

In the case of `COC(=O)CN(C#N)c1nc(N(C)C)nc(N(C)C)n1`, the compound was classed as inactive.

For `O=C(N/N=C/c1ccc(O)cc1)c1cccc(C(F)(F)F)c1`, the result was inactive.

For `O=C(Nc1nnc(C2=COCCO2)o1)c1cccc(C(F)(F)F)c1`, the compound was classed as inactive.

Regarding `COc1cccc(CN2CCC(N(CCc3ccccc3)Cc3ccccc3)CC2)c1OC`, the compound was classed as inactive.

`OCC#CCSc1nnc(-c2ccc(Br)cc2)o1`: the result was inactive.

For `COc1cccc(COC(=O)CCNC(=O)c2ccc(Br)cc2)c1OC`, the outcome was inactive.

In the case of `CCOC(=O)COc1ccc(C(=O)Nc2cccc(Cl)c2C)cc1`, the compound was classed as inactive.

`O=C(NNC1=Nc2ccccc2SC1)c1ccc(F)cc1`: the compound was classed as inactive.

For the compound `O=C(Nc1nnc(-c2ccc(Br)cc2)o1)c1ccco1`, the call was inactive.

Take `O=C(Nc1nnc(-c2ccco2)o1)c1ccc(Cl)s1`: the call was inactive.

With `CCOc1cc(-c2nnc(NC(=O)c3ccco3)o2)cc(OCC)c1OCC`, the outcome was inactive.

With `CCOc1ccc(OCCSc2ccc(S(=O)(=O)N3CCN(C)CC3)cn2)cc1`, the compound was classed as inactive.

Turning to `COC(=O)c1ccc(Sc2nnnn2-c2ccccc2)c([N+](=O)[O-])c1`, the compound was classed as inactive.

For the compound `FC(F)c1nnc2ccc(Cl)nn12`, the compound was classed as inactive.

`O=C(N/N=C/c1ccc([N+](=O)[O-])s1)c1cccnc1`: the outcome was inactive.

With `O=C(COc1ccccc1)Nc1nnc(-c2ccc3c(c2)CCCC3)o1`, the compound was called inactive.

As to `Cc1cc(Cl)ccc1OCC(=O)NNC(=O)c1cnccn1`, the compound was classed as inactive.

As for `O=C(N/N=C\c1ccc([N+](=O)[O-])s1)c1cncc(Br)c1`, the compound was classed as inactive.

Consider `Cc1c(C(=O)N(C)C)sc2nc(-c3ccccn3)[nH]c(=O)c12`, for which the result was inactive.

In the case of `CN(C)CCCn1c(=O)n(C2CCCCC2)c(=O)c2c3c(sc21)CCCCC3`, the compound was classed as inactive.

On to `CN(C)CCCNc1nc2sc3c(c2c(=O)n1CCc1ccccc1)CCCCC3`, for which the compound was classed as inactive.

In the case of `Cn1c(O)c(C(=Nc2ccccc2)SCc2ccccc2Cl)c(=O)n(C)c1=O`, the outcome was inactive.

For the compound `C=CCOc1ccc(CNCCO)cc1OCC`, the call was inactive.

As for `CCc1cc(OCCCCNCc2ccccc2)ccc1Cl`, the compound was called inactive.

On to `C/C(=N/Nc1ccnc2cc(Cl)ccc12)c1ccc(N)cc1`, for which the call was inactive.

Regarding `CC1CCN(C(=O)COC(=O)c2cc3ccccc3cc2O)CC1`, the compound was called inactive.

In the case of `CCc1c(C)c2ccc(OCC(=O)OC)cc2oc1=O`, the result was inactive.
